Results on 39 molecules are retold here after PubChem BioAssay (NCI).

Structures are written as SMILES. About 83,000 compounds went through this panel and 20% of them were active in at least one assay; those are over-represented in the sample as a whole.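 Testing used 96-well plates and a 48-hour single-concentration exposure. Example: -40 means 40% of the starting cells died.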 Calls of active or inactive are those of the source. Rule for the calls: active = growth percent below 10; inactive = the rest.

This test has as its system HCT-15 colon. Kind of test: NCI-60 one-dose screen, 48 h (100 = growth as untreated, 0 = no growth, -100 = all killed). Particulars: 10 µM unless noted.
Regarding `CC(C)(C)c1ccc(OCCCCCCCN2CCNCC2)cc1`, the growth was -22.1% (active). Under `O=Cc1nc2ccccc2[nH]1` stands 108% (inactive). Turning to `C[C@]12CC[C@@H]3c4ccc(O)cc4CC[C@H]3[C@@H]1C[C@H](O)[C@@H]2O`, the growth was 97.3% (inactive). As for `Cn1c(=O)c2c(ncn2CCC(=O)Nc2ccc(F)cc2)n(C)c1=O`, the growth was 106% (inactive). `CN(C)CCCCC(C(=O)CBr)(c1ccccc1)c1ccccc1`: the growth is -33.9% (active). Regarding `C[C@@H]1CCCCCCCCC[C@H](O)C(=O)C[C@@H](SC[C@@H](O)C(=O)O)C(=O)O1`, the growth is 87.3% (inactive). For `O=C(N/N=C/c1ccccc1SSc1ccccc1/C=N/NC(=O)c1ccccc1)c1ccccc1` the value was 21.6% (inactive). Consider `CC/C=C\C[C@H]1CC=C2C(=O)C=C[C@@H]2CC=CCCCC(=O)O[C@@H](CCCCC)CC=C2C(=O)C=C[C@@H]2CC=CCCCC(=O)O[C@@H](CCCCC)CC=C2C(=O)C=C[C@@H]2CC=CCCCC(=O)O[C@@H](CCCCC)CC=C2C(=O)C=C[C@@H]2CC=CCCCC(=O)O1`, for which the growth was 47.1% [7.9 µM] (inactive). For `COc1ccc(NC(=S)N/N=C/c2ccccc2SSCCC(=O)OC[C@H]2O[C@H](O)[C@H](O)[C@@H](O)[C@@H]2O)cc1` the value was 71.8% (inactive); for `Fc1ccc(Nc2nnc(-c3ccc(Cl)cc3)o2)cc1`, 98.4% (inactive). For `COC(=O)[C@]12CC[C@@H](C)[C@H](C)[C@@H]1C1=CC[C@@H]3[C@@](C)(CC#N)C4=C(C[C@@]3(C)[C@]1(C)CC2)OC[C@]4(C)C=O` the value was 0.689% (active). Consider `COc1ccc(/C=C/C(=O)NCC(C)O)cc1` (centres undefined), for which the growth is 102% (inactive). Regarding `COc1cnc2c(c1)C(=O)c1c-2n(CCCNC(C)C)c(=O)c2cc([N+](=O)[O-])ccc12`, the growth was -56.2% (active). Consider `Cn1cc(-c2csc(-c3cn(CCNC(=O)OC(C)(C)C)c4ccc(F)cc34)n2)c2cccnc21`, for which the growth was 52.8% (inactive). Under `NCCn1cc(-c2nc(-c3c[nH]c4ncccc34)cs2)c2cc(F)ccc21` stands 58.9% (inactive). Regarding `Cc1cc(N2CCCCC2)nc(N(CCNc2ccnc3cc(Cl)ccc23)Cc2ccco2)n1`, the growth is 13.8% (inactive). Turning to `Fc1ccc(Nc2nc(Nc3ccc(-c4nc5ccccc5[nH]4)cc3)nc(N3CCCC3)n2)cc1`, the growth is -8.99% (active). As for `Brc1ccc2c(c1)c(-c1nc(-c3c[nH]c4ncccc34)cs1)cn2CCCN1CCCCC1`, the growth was -80% (active). As for `O=C1CNCCN1`, the growth was 100% (inactive). For `COC(=O)[C@]12CC[C@@H](C)[C@H](C)[C@@H]1C1=CC[C@@H]3[C@@]4(C)CC(=O)[C@H](OC(=O)c5ccco5)[C@@]5(C)COC(=C45)C[C@@]3(C)[C@]1(C)CC2` the value was 24.1% (inactive); for `NCCn1cc(-c2nc(-c3c[nH]c4ncccc34)cs2)c2cc(Br)ccc21`, 27.1% (inactive). On to `Cc1cc(N2CCCCC2)nc(N(CCCNc2ccnc3cc(Cl)ccc23)Cc2ccco2)n1`, for which the growth was 11.3% (inactive).

As for `CCCCC[C@H]1CC=C2C(=O)C=C[C@@H]2CC=CCCCC(=O)O[C@@H](CCCCC)CC=C2C(=O)C=C[C@@H]2CC=CCCCC(=O)O[C@@H](CCCCC)CC=C2C(=O)C=C[C@@H]2CC=CCCCC(=O)O1`, the growth is 7.88% [8.75 µM] (active). Under `CCC(CC)C(=O)OC(C)COc1ccc(C(C)(C)C)cc1` (centres undefined) stands 109% (inactive); under `CC/C(=N/NC(N)=O)c1ccccc1`, 91.2% (inactive).

Turning to `N#CC1=C(N)Oc2c(sc3c(F)cccc23)C1c1ccc(Cl)cc1` (centres undefined), the growth is 23.9% (inactive).

Turning to `CCCCC[C@H]1C/C=C2/C(=O)C(Cl)=C[C@@H]2C/C=C\CCCC(=O)O[C@@H](CCCCC)C/C=C2/C(=O)C(Cl)=C[C@@H]2C/C=C\CCCC(=O)O1`, the growth was -24.6% (active). In the case of `c1ccc(-c2nc(Nc3ccc(-c4nc5ccccc5[nH]4)cc3)nc(N3CCOCC3)n2)cc1`, the growth is -68.9% (active). Consider `Fc1ccc2c(c1)c(-c1nc(-c3c[nH]c4ncccc34)cs1)cn2CCCN1CCCCC1`, for which the growth was -8.44% (active).

Turning to `CN(C)c1ccc(N=C2C=CC(=O)C=C2)cc1`, the growth is 97.7% (inactive).

For the molecule `Cc1ccncc1C(=O)O`, the growth was 104% (inactive).

On to `COc1cc2ncnc(Nc3ccc(Oc4ccnc(C)c4)c(C)c3)c2cc1NC(=O)CC1CCSS1` (centres undefined), for which the growth is -72.4% (active). On to `O=C1Nc2ccccc2/C1=C/c1cn(CCCn2c3ccccc3c(=O)c3ccccc32)c2ccccc12`, for which the growth was 82.3% (inactive). Turning to `CCCCC[C@H]1CC=C2C(=O)C(Cl)=C[C@@H]2CC=CCCCC(=O)O[C@@H](CCCCC)CC=C2C(=O)C(Cl)=C[C@@H]2CC=CCCCC(=O)O[C@@H](CCCCC)CC=C2C(=O)C(Cl)=C[C@@H]2CC=CCCCC(=O)O1`, the growth was 71.6% [8 µM] (inactive). Turning to `O=C1c2ccccc2NC(c2cn(-c3ccccc3)nc2-c2cccs2)N1Cc1ccccc1` (centres undefined), the growth is 77.7% (inactive).

For the molecule `COC(=O)[C@]12CC[C@@H](C)[C@H](C)[C@@H]1C1=CC[C@@H]3[C@@]4(C)C[C@@H](O)[C@H](O)[C@@](C)(CO)C4=CC[C@@]3(C)[C@]1(C)CC2`, the growth is -60.8% (active). As to `Cn1c(=O)c2c(nc(Br)n2CC(=O)Nc2ccc(F)cc2)n(C)c1=O`, the growth was 115% (inactive). Under `CCN(CC)CCCCCCNc1ccnc2cc(Cl)ccc12` stands 92.6% (inactive); under `C#CCC(C)(O)/C=C/C1=C(C)CCCC1(C)C` (centres undefined), 107% (inactive).
